From PubChem BioAssay (NCI)
Compounds without any hit were thinned out: in the full panel of roughly 83,000, 20% have a hit.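 Method: cells in 96-well plates; compound added at one concentration; 48 h incubation; percent growth measured; values under 10 scored active.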 Activity calls are given as the source filed them.

Experiments:
Test in all cases: NCI-60 one-dose screen, 48 h (100 = growth as untreated, 0 = no growth, -100 = all killed)
Conditions in all cases: 10 µM unless noted
SR leukemia = system: SR leukemia
RPMI-8226 leukemia = system: RPMI-8226 leukemia
OVCAR-8 ovarian = system: OVCAR-8 ovarian
OVCAR-5 ovarian = system: OVCAR-5 ovarian
OVCAR-4 ovarian = system: OVCAR-4 ovarian
SK-OV-3 ovarian = system: SK-OV-3 ovarian
IGROV1 ovarian = system: IGROV1 ovarian
OVCAR-3 ovarian = system: OVCAR-3 ovarian
HS 578T breast = system: HS 578T breast
NCI/ADR-RES ovarian = system: NCI/ADR-RES ovarian

Measured: growth

COc1ccc2sc(NC(=O)CCCCCCNC(=O)C(O)(O)C(F)(F)F)nc2c1
inactive: SR leukemia 12.5% | RPMI-8226 leukemia 14.6% | OVCAR-4 ovarian 27.7% | HS 578T breast 19.1%
active: OVCAR-8 ovarian 2.54% | OVCAR-5 ovarian -0.588% | SK-OV-3 ovarian -26.6% | IGROV1 ovarian 0.233% | OVCAR-3 ovarian -23.9% | NCI/ADR-RES ovarian 5.2%

CC(=C(c1ccc(OCCN(C)C)cc1)c1ccc(OCCN(C)C)cc1)c1ccc(Cl)cc1
active: SR leukemia -36.1% | RPMI-8226 leukemia -42.7% | OVCAR-8 ovarian -46.9% | OVCAR-5 ovarian -69% | OVCAR-4 ovarian -17.4% | IGROV1 ovarian -76.8% | OVCAR-3 ovarian -55.5% | HS 578T breast -32.5% | NCI/ADR-RES ovarian -49.8%
inactive: SK-OV-3 ovarian 77.5%

Cc1ccc2c(n1)C(=O)C(Cl)=C(Nc1cccc(C)c1C)C2=O
active: SR leukemia 6.7% | RPMI-8226 leukemia -12.7% | OVCAR-8 ovarian -3.5% | OVCAR-5 ovarian -29% | OVCAR-4 ovarian -97.6% | IGROV1 ovarian -58.4% | OVCAR-3 ovarian -97.8% | HS 578T breast -13% | NCI/ADR-RES ovarian -5.45%
inactive: SK-OV-3 ovarian 117%

CC(C)=CCC[C@](C)(O)[C@H]1CC[C@]2(C)[C@@H]1CC[C@@H]1[C@@]3(C)CC[C@H](N)C(C)(C)[C@@H]3CC[C@]12C
active: SR leukemia -24.4% | RPMI-8226 leukemia -9.63%
inactive: OVCAR-8 ovarian 98.1% | OVCAR-5 ovarian 108% | OVCAR-4 ovarian 97.5% | SK-OV-3 ovarian 104% | IGROV1 ovarian 93.3% | OVCAR-3 ovarian 107% | HS 578T breast 94.6% | NCI/ADR-RES ovarian 88.9%

CC(=O)C1=C(C)NC(NNc2ccccc2)=NC1c1ccc([N+](=O)[O-])cc1 (stereo not given)
inactive: SR leukemia 62.4% | RPMI-8226 leukemia 92.4% | OVCAR-8 ovarian 91.1% | OVCAR-5 ovarian 95.9% | OVCAR-4 ovarian 84.3% | SK-OV-3 ovarian 106% | IGROV1 ovarian 82.6% | OVCAR-3 ovarian 99.7% | HS 578T breast 99.6% | NCI/ADR-RES ovarian 91.4%

Cc1ccc(NC(=O)Nc2nc3ccc([N+](=O)[O-])cc3s2)cc1
inactive: SR leukemia 20.3% | OVCAR-8 ovarian 12.8% | OVCAR-5 ovarian 10.3% | IGROV1 ovarian 16.8% | HS 578T breast 15.2%
active: RPMI-8226 leukemia 2.09% | OVCAR-4 ovarian -6.09% | SK-OV-3 ovarian -12.4% | OVCAR-3 ovarian -0.465% | NCI/ADR-RES ovarian 2.65%

C#CCOc1cccc(/C(N)=N/C(N)=N/c2nc3ccccc3s2)c1
inactive: SR leukemia 34.5% | RPMI-8226 leukemia 83.2% | OVCAR-8 ovarian 67.9% | OVCAR-5 ovarian 111% | OVCAR-4 ovarian 102% | SK-OV-3 ovarian 133% | IGROV1 ovarian 65.7% | OVCAR-3 ovarian 104% | HS 578T breast 108% | NCI/ADR-RES ovarian 59.1%

C#C[C@]1(O)CC[C@H]2[C@@H]3CC=C4c5sc(Nc6cccc(F)c6)nc5CC[C@]4(C)[C@H]3CC[C@@]21C
inactive: OVCAR-8 ovarian 43.8% | OVCAR-5 ovarian 57.5% | OVCAR-4 ovarian 44.5% | IGROV1 ovarian 49.8% | OVCAR-3 ovarian 27.4% | NCI/ADR-RES ovarian 37.9%
active: SR leukemia 1.48% | RPMI-8226 leukemia -31.8% | SK-OV-3 ovarian -10.6% | HS 578T breast -7.5%

C#CCN(C)CCCOc1ccc(NCc2ccc(C(=O)NO)cc2)cc1Cl
active: RPMI-8226 leukemia 9.94% | SK-OV-3 ovarian -4.09% | NCI/ADR-RES ovarian 7.57%
inactive: SR leukemia 15.7% | OVCAR-8 ovarian 14.7% | OVCAR-5 ovarian 23.4% | OVCAR-4 ovarian 31.3% | IGROV1 ovarian 15.6% | OVCAR-3 ovarian 24.3% | HS 578T breast 25%

C#C[C@]1(O)CC[C@H]2[C@@H]3CC=C4c5sc(Nc6cc(Cl)ccc6OC)nc5CC[C@]4(C)[C@H]3CC[C@@]21C
active: SR leukemia 3.9% | RPMI-8226 leukemia -35.1% | SK-OV-3 ovarian -6.24% | HS 578T breast -7.86%
inactive: OVCAR-8 ovarian 52.5% | OVCAR-5 ovarian 67.5% | OVCAR-4 ovarian 52.5% | IGROV1 ovarian 43.5% | OVCAR-3 ovarian 25.3% | NCI/ADR-RES ovarian 56.4%

COc1cc(C(=O)c2cc(C(C)=O)c3c(C)cccn23)cc(OC)c1OC
inactive: SR leukemia 96.5% | RPMI-8226 leukemia 95.5% | OVCAR-8 ovarian 106% | OVCAR-5 ovarian 95.8% | OVCAR-4 ovarian 90.8% | SK-OV-3 ovarian 109% | IGROV1 ovarian 97.6% | OVCAR-3 ovarian 115% | HS 578T breast 90.7% | NCI/ADR-RES ovarian 97.9%

CCN(CC)CCOc1ccc(C(=C(C)c2ccc(OC)cc2)c2ccc(OCCN(CC)CC)cc2)cc1
active: SR leukemia -37.3% | RPMI-8226 leukemia -43.7% | OVCAR-8 ovarian 10% | OVCAR-4 ovarian -24.4% | IGROV1 ovarian 0.0725% | OVCAR-3 ovarian -4.04% | HS 578T breast -21.8%
inactive: OVCAR-5 ovarian 18.8% | SK-OV-3 ovarian 96.4% | NCI/ADR-RES ovarian 25.3%

CCCC[n+]1ccc(SCC(=O)n2ccc3ccccc32)c2ccccc21
inactive: SR leukemia 56.3% | RPMI-8226 leukemia 59.5% | OVCAR-8 ovarian 92.7% | OVCAR-5 ovarian 103% | OVCAR-4 ovarian 72.1% | SK-OV-3 ovarian 88.9% | IGROV1 ovarian 83.3% | OVCAR-3 ovarian 91.8% | HS 578T breast 99.6% | NCI/ADR-RES ovarian 110%

CC1=C(C)C(=O)C(Nc2ccc3c(c2)OCO3)=C(Br)C1=O
inactive: SR leukemia 56.9% | RPMI-8226 leukemia 71% | OVCAR-8 ovarian 98.3% | OVCAR-5 ovarian 116% | OVCAR-4 ovarian 60.3% | SK-OV-3 ovarian 87.6% | IGROV1 ovarian 90.9% | OVCAR-3 ovarian 104% | HS 578T breast 99.7% | NCI/ADR-RES ovarian 97.4%

CCCCN1C(=O)/C(=c2\sc3n(c2=O)C2C(NN=3)N(CC)C(=O)N2CC)c2cc(C)ccc21 (stereo not given)
inactive: SR leukemia 64.1% | RPMI-8226 leukemia 99.8% | OVCAR-8 ovarian 93% | OVCAR-5 ovarian 96.1% | OVCAR-4 ovarian 97.2% | SK-OV-3 ovarian 108% | IGROV1 ovarian 88.4% | OVCAR-3 ovarian 102% | HS 578T breast 89.7% | NCI/ADR-RES ovarian 81.9%

COc1ccc2[nH]cc(/C=N/Nc3ccnc4cc(Cl)ccc34)c2c1
active: SR leukemia -27.1% | RPMI-8226 leukemia -62.8% | OVCAR-8 ovarian -70% | OVCAR-5 ovarian -100% | OVCAR-4 ovarian -100% | SK-OV-3 ovarian -95.6% | IGROV1 ovarian -94.6% | OVCAR-3 ovarian -82.1% | HS 578T breast -49.6% | NCI/ADR-RES ovarian -60.4%

COc1cc(C(=O)c2cc(C(C)=O)c3ccc(C)cn23)cc(OC)c1OC
inactive: SR leukemia 26.9% | RPMI-8226 leukemia 54.6% | OVCAR-8 ovarian 50.6% | OVCAR-5 ovarian 59.5% | OVCAR-4 ovarian 79.7% | SK-OV-3 ovarian 77.4% | IGROV1 ovarian 41.9% | OVCAR-3 ovarian 28% | HS 578T breast 59% | NCI/ADR-RES ovarian 18.4%

COc1ccc(/C=N/NC(=O)CSc2nc(-c3cnccn3)cc(-c3cccs3)c2C#N)cc1OC
inactive: SR leukemia 81.8% | RPMI-8226 leukemia 70.5% | OVCAR-8 ovarian 84.7% | OVCAR-5 ovarian 104% | OVCAR-4 ovarian 97.6% | SK-OV-3 ovarian 120% | IGROV1 ovarian 104% | OVCAR-3 ovarian 99% | HS 578T breast 69.8% | NCI/ADR-RES ovarian 96.6%

CC(C)(O)c1cncc(-c2ccc3ncc(C#N)c(N4CCc5cc(F)c(Cl)cc54)c3c2)c1
active: OVCAR-4 ovarian -1.6% | SK-OV-3 ovarian -22.1% | IGROV1 ovarian -14.5% | OVCAR-3 ovarian 9.12% | HS 578T breast -28%
inactive: SR leukemia 11.8% | RPMI-8226 leukemia 13.5% | OVCAR-8 ovarian 11.1% | OVCAR-5 ovarian 16.7% | NCI/ADR-RES ovarian 14.8%

CCOC(=O)c1cccc(NC2=C(Cl)C(=O)C(C)=C(C)C2=O)c1
active: OVCAR-4 ovarian -4.17%
inactive: SR leukemia 27.7% | RPMI-8226 leukemia 26.8% | OVCAR-8 ovarian 98.8% | OVCAR-5 ovarian 105% | SK-OV-3 ovarian 107% | IGROV1 ovarian 32.2% | OVCAR-3 ovarian 99.8% | HS 578T breast 95.9% | NCI/ADR-RES ovarian 102%

Clc1cccc(/C=N/Nc2nc(N/N=C/c3cccc(Cl)c3)nc(N3CCCCC3)n2)c1
inactive: SR leukemia 74.6% | RPMI-8226 leukemia 72.4% | OVCAR-8 ovarian 89.2% | OVCAR-5 ovarian 110% | OVCAR-4 ovarian 90.2% | SK-OV-3 ovarian 109% | IGROV1 ovarian 105% | OVCAR-3 ovarian 91.4% | HS 578T breast 105% | NCI/ADR-RES ovarian 95.2%

Cc1nc(N)sc1-c1csc(Nc2ccc(C(F)(F)F)cc2)n1
inactive: SR leukemia 18.9% | RPMI-8226 leukemia 26.6% | OVCAR-8 ovarian 49.4% | OVCAR-5 ovarian 32.2% | OVCAR-4 ovarian 42.7% | SK-OV-3 ovarian 65.5% | IGROV1 ovarian 18.9% | OVCAR-3 ovarian 20.8% | HS 578T breast 32.4% | NCI/ADR-RES ovarian 27.3%

NNc1nnc2nc(Nc3ccccc3)nc(Nc3ccc(S(N)(=O)=O)cc3)n12
inactive: SR leukemia 93.3% | RPMI-8226 leukemia 99.4% | OVCAR-8 ovarian 107% | OVCAR-5 ovarian 103% | OVCAR-4 ovarian 112% | SK-OV-3 ovarian 113% | IGROV1 ovarian 98.3% | OVCAR-3 ovarian 110% | HS 578T breast 99.6% | NCI/ADR-RES ovarian 99.6%
